# Sampled rows, rich in hits. Any-hit rate of the full collection: about 0.71%.
# hiPSC survival: hiPSC single-cell survival enhancement | hit rate 0.044% among 360,000 | survival enhancement, % at 20 µM | AID 602274 | ATPlite luminescence; 100% = ROCK inhibitor wells, 0% = DMSO; in the data active = survival enhancement above about 18%;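 note: cells exposed to compounds for 16 hours before the ATP read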
# TAG inh: inhibitors of triacylglycerol accumulation. H9c2 cells, Nile Red lipid (TAG) fluorescence; cells loaded with 200 µM oleic acid. inhibition, % at 12.5 µM. hit rate 0.66% among 230,000. AID 651582;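 active = pattern-corrected inhibition of lipid staining of at least 50% with the nuclear-stain viability signal not falling by more than 50%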;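 note: 0% = DMSO wells and 100% = triacsin C control wells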
# MIN6 prolif-1: induces beta-cell replication in MIN6 cells; hit rate 0.29% among 330,000; proliferation, % at 10 µM; MIN6 cells proliferation, ATPlite luminescence, 48 h; cells starved in 0.2% serum; 100% = growth in 10% serum;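 active = compounds whose signal lies at least 3.5 SD above the mean of all wells on their plate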;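 note: 0% = DMSO-treated cells in low-serum medium and 100% = 10% serum control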
# MIN6 prolif-2: MIN6 beta-cell replication induction, confirmed; shares compounds with MIN6 prolif-1; MIN6 beta-cell proliferation, ATPlite luminescence, 48 h; cells kept in 0.2% serum; scaled between 0.2% and 10% serum; proliferation increase, % at 50 µM; 920 tested, under 10 active; AID 463095;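 active = proliferation increase above 40% at any of the four tested concentrations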
# H9c2 TAG conf: confirmation of triacylglycerol accumulation inhibitors | AID 651629 | hit rate 71% among 990 | shares compounds with TAG inh | H9c2 lipid accumulation, Nile Red fluorescence; cells loaded with 200 µM oleic acid | inhibition, % at 12.5 µM;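 active = mean inhibition across replicates of 40% or more; inactive = mean inhibition below 40%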;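 note: plate controls were DMSO only wells for no effect and Triacsin C treated wells for full effect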
# Starred values were filed as active, the others as inactive; / = no result shown; ! = a repeat was not active.
SMILES,hiPSC survival,TAG inh,MIN6 prolif-1,others
COc1ccc(CC(C)NC2CCCCCC2)cc1 (centres undefined),-0.1,/,6.1*,MIN6 prolif-2=-1.7
C[C@]12CC[C@@H](O)CC1=CCC1C2CC[C@@]2(C)C1C[C@@H](F)[C@H]2O (some centres undefined),-0.9,-17.8,/,
COc1cccc(C(c2nnnn2C2CCCCC2)N2CCC3(CC2)C(=O)NCN3c2ccccc2)c1OC (centres undefined),2.2,/,/,
CN(C)C(=O)On1c(-c2ccccc2)nc2ccc(Cl)cc21,2.3,-0.7,11.9*,MIN6 prolif-2=-6.3
CCOC(=O)[C@]12Cc3cc(C)ccc3[C@H]1N(Cc1ccccc1)C(=O)c1cc(OC)ccc12,-0.9,/,/,
COC1CC2C=C(C)C=CC=CC(=O)NC(c3ccccc3)CC=CCCC(O)CC(=O)C2=C1O (centres undefined),-2.1,/,/,
O=C1NCN(c2ccccc2)C12CCN(C(c1cc3ccccc3o1)c1nnnn1Cc1ccccc1)CC2 (centres undefined),1.1,/,/,
CC1CCCCC1NC1CCN(C)CC1 (centres undefined),-0.4,7.4,6.0*,MIN6 prolif-2=-2.7
CCCCn1c(=O)c(C(=O)Nc2ncccc2C)c(O)c2ccccc21,-0.6,-11.2,-4.9,
COc1ccc(-c2nc3ccccc3n2OC(=O)N(C)C)cc1,-3.2,1.0,-0.5,
CCOC(=O)[C@]12Cc3cc(Cl)ccc3[C@H]1N(C1CCCCC1)C(=O)c1cc(OC)ccc12,-2.0,/,/,
CCOC(=O)[C@]12Cc3c(cc(OC)c(OC)c3OC)[C@H]1N(C1CCCCC1)C(=O)c1ccccc12,-1.8,/,/,
C=C1C(=O)O[C@@H]2C[C@@H](C)[C@@H]3C=CC(=O)[C@@]3(C)[C@@H](OC(=O)CC(=O)O[C@H]3[C@@H]4C(=C)C(=O)O[C@@H]4C[C@@H](C)[C@@H]4C=CC(=O)[C@]43C)[C@H]12,4.2,/,-7.6,
CC1=CC(C)CC(C)OC(=O)CC(c2ccc(O)cc2)NC(=O)C(Cc2c(Br)[nH]c3ccccc23)N(C)C(=O)C(C)NC(=O)C(C)C1 (centres undefined),-4.4,98.0*,/,
O=C(NCCN1CCC2(CC1)C(=O)NCN2c1cccc(F)c1)c1ccc2ccccc2c1,-0.2,/,/,
COc1ccc(NC(=O)C2C3CCC(O3)C2C(=O)O)c(OC)c1 (centres undefined),0.8,/,6.7*,MIN6 prolif-2=-3.3
Cc1cc([N+](=O)[O-])c(Cl)cc1NC(=O)C(C)C,-1.9,/,-2.5,
CCOC(=O)c1cc2ccccc2n1C1CCN(Cc2ccccc2)CC1,-1.1,/,/,
C=C1C(=O)O[C@H]2C[C@@H](C)[C@@H]3C=CC(=O)[C@@]3(C)C[C@H]12,/,/,-6.8,
O=C(O)C1C2CCC(O2)C1C(=O)Nc1ccc(Cl)cc1 (centres undefined),1.7,/,-4.2,
CCOC(=O)[C@]12Cc3cc(C)ccc3[C@H]1N(C1CCCCC1)C(=O)c1ccccc12,-2.0,/,/,
C=C1C(=O)O[C@@H]2C[C@@H](C)[C@@H]3C4OC4C(=O)[C@@]3(C)[C@@H](O)[C@H]12 (some centres undefined),8.5,110.5*,-7.7,
N#Cc1c(Br)n(C2OC(CO)C(O)C2O)c2ncnc(N)c12 (centres undefined),-4.1,52.1*,/,
CSCCC(c1nnnn1-c1c(C)cccc1C)N1CCC2(CC1)C(=O)NCN2c1ccccc1 (centres undefined),-2.3,/,/,
c1ccc(C(c2ccccc2)c2ccncc2)cc1,-2.5,34.0,/,
SMILES,hiPSC survival,TAG inh,MIN6 prolif-1,others
Cc1nc2cc(OC(=O)N(C)Cc3cccc(-c4ccncc4)c3)ccc2s1,-0.3,/,/,
COCCCn1c(N)c(C(=O)OCCOC)c2nc3ccccc3nc21,1.2,-16.9,-1.7,
N#Cc1cn(C2OC(CO)C(O)C2O)c2ncnc(N)c12 (centres undefined),-2.5,89.8*,/,
CC1(C)CCCN1CCC(C(N)=O)(c1ccccc1)c1ccccc1,-1.4,5.3,/,
NC(=O)c1c(Br)n(C2OC(CO)C(O)C2O)c2ncnc(N)c12 (centres undefined),-1.7,42.8,/,
CC(CC(C#N)(c1ccccc1)c1ccccc1)N1CCOCC1 (centres undefined),0.4,-10.8,/,
C=C1[C@@H](C)[C@H]2[C@H](Cc3ccccc3)NC(=O)[C@]23OC(=O)/C=C/[C@H](O)CCC[C@@H](C)C/C=C/[C@H]3[C@@H]1O,40.1*,95.9,-4.7,
CNc1cc(Cl)c2nonc2c1[N+](=O)[O-],48.2*,78.7*,/,
CC(C)N(CCC(C(N)=O)(c1ccccc1)c1ccccn1)C(C)C (centres undefined),-2.6,-0.8,13.2*!,MIN6 prolif-2=3.6
C[C@H]1C/C=C/[C@H]2[C@H](O)[C@H](C)[C@@](C)(O)[C@H]3[C@H](Cc4ccccc4)NC(=O)[C@]32[C@H](O)/C=C/[C@](C)(O)C1,0.5,/,-4.6,
C=C1C(C)C2C(Cc3ccccc3)NC(=O)C23C(OC(C)=O)C=CC(C)(O)CC(C)CC=CC3C1O (centres undefined),60.4*,98.1*,/,
CN(Cc1cccc(-c2ccncc2)c1)C(=O)Oc1ccccc1Cc1ccccc1,0.5,/,/,
COc1ccc(CCNC2CCCCCC2)cc1,-0.5,-2.4,-3.5,
CC(=O)O[C@@H]1/C=C/[C@](C)(O)C[C@@H](C)C/C=C/[C@H]2[C@H](O)C(C)=C(C)[C@H]3[C@H](Cc4ccccc4)NC(=O)[C@@]123,/,/,-3.7,
CCCCCN1C(=O)c2cc(OC)ccc2[C@@]2(C(=O)OCC)Cc3cc(OC)ccc3[C@@H]12,-1.6,/,/,
O=c1[nH]c2ccccc2n1C1CCN(C(CCc2ccccc2)c2nnnn2C2CCCCC2)CC1 (centres undefined),0.5,/,/,
CC1(CCCc2ccc(N(CCCl)CCCl)cc2)NC(=O)NC1=O (centres undefined),-0.1,24.3,/,
COc1ccc(C2=CC(c3ccc4c(c3)OCO4)c3c(c4ccccc4oc3=O)O2)cc1OC (centres undefined),0.3,60.7*,/,H9c2 TAG conf=60.5*
CN1CSC(=S)N(C)C1,4.0,64.5*,0.1,H9c2 TAG conf=64.2*
C=C1C(=O)OC2CC(C)C3C=CC(=O)C3(C)C(O)C12 (centres undefined),50.0*,72.2,/,
NC(=O)c1cn(C2OC(CO)C(O)C2O)c2ncnc(N)c12 (centres undefined),-0.7,47.9,-4.3,
CO[C@H]1C=CCCC=CC(=O)O[C@H]([C@H](C)C(=O)CCCC2CC(=O)NC(=O)C2)C(C)=C[C@@H](C)[C@@H]1O,0.4,/,/,
CCOC(=O)c1c(N)n(CCCOC(=O)c2ccco2)c2nc3ccccc3nc12,-3.5,53.0*,-3.8,
CC1CCC(C(C)C)C(OC(=O)Cn2c(COc3ccccc3)[n+](C)c3ccccc32)C1 (centres undefined),-0.9,103.8*,-6.5,
CCCCCCn1c(=O)c(C(=O)Nc2ncccc2C)c(O)c2ccccc21,-0.6,/,6.6*,MIN6 prolif-2=-6.2

# Source: PubChem BioAssay
